PubChem BioAssay (NCI)
This is part of a sample that, as a whole, favours compounds with a hit. Of some 79,000 tested, about 15% had one in any assay. Rule as the data show it: active = growth inhibition above about 70%; inactive = the rest.

Key:
[1] = NCI Yeast Anticancer Drug Screen. Data for the rad50 strain (AID 155);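 also: 0% = growth of vehicle-only cultures of the same strain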; settings: S. cerevisiae rad50 strain growth inhibition; at 50.0 µM; active compounds read high
Procedure, shortened: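 Relative growth inhibition (compound vs vehicle) was measured in yeast with a defined repair-gene alteration.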

[2] = NCI Yeast Anticancer Drug Screen. Data for the mec2-1 strain (AID 157); settings: S. cerevisiae mec2-1 strain, at 50.0 µM, active compounds read high
Procedure, shortened: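 Mutant yeast (mec2-1) grown with compound; growth inhibition relative to vehicle control reported.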

[3] = NCI Yeast Anticancer Drug Screen. Data for the sgs1 mgt1 strain (AID 161);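 also: 0% = growth of cultures given vehicle only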; settings: S. cerevisiae sgs1 mgt1 strain, at 50.0 µM, active compounds read high
Procedure, shortened: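 Compounds are added to genetically altered yeast, and growth is compared with cultures given vehicle alone to give percent inhibition.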

[4] = NCI Yeast Anticancer Drug Screen. Data for the cln2 rad14 strain (AID 165);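 also: 0% = growth equal to vehicle treated cultures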; settings: S. cerevisiae cln2 rad14 strain, at 50.0 µM, active compounds read high
Procedure, shortened: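 Readout is yeast growth inhibition versus vehicle-treated controls, using a strain with cln2 and rad14 alterations exposed to compound.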

[5] = NCI Yeast Anticancer Drug Screen. Data for the bub3 strain (AID 167); settings: S. cerevisiae bub3 mutant strain, at 50.0 µM, active compounds read high
Procedure, shortened: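 Screening used yeast with an engineered genetic alteration affecting cell cycle control. Compound-exposed cultures were compared with vehicle cultures, and reduced growth was taken as inhibition.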

[6] = NCI Yeast Anticancer Drug Screen. Data for the mlh1 rad18 strain (AID 175); settings: S. cerevisiae mlh1 rad18 strain growth inhibition; at 50.0 µM; active compounds read high
Procedure, shortened: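 Genetically defined yeast (DNA repair-deficient) exposed to compounds; growth inhibition determined relative to vehicle.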

Measured: growth inhibition

O=C1OCC(c2ccccc2)(c2ccccc2)C(=O)N1O
inactive: [1] 18.4% | [2] -2.1% | [3] 3.95% | [4] 13.2% | [5] 5.65% | [6] 16.5%

O=C1CCc2c(Cl)sc(Cl)c21
inactive: [1] 20.1% | [2] 5.5% | [3] 13.8% | [4] -32.2% | [5] 4.1% | [6] 9.95%

CC(C)(SC(=N)N)B(O)O
inactive: [1] -3.2% | [2] -12.3% | [3] -6.55% | [4] 9.35% | [5] -8.35% | [6] -7.7%

Cc1cc(NS(=O)(=O)c2ccc(NC(=O)c3ccc(Cl)c4c(Nc5ccc(S(N)(=O)=O)cc5)c5ccccc5nc34)cc2)no1
inactive: [1] 34% | [2] 36.8% | [3] 33.5% | [4] 46.2% | [5] 31.4% | [6] 68.1%

Cc1ccc([N+](=O)[O-])cc1NC(=O)Oc1cc(=O)oc2ccccc12
inactive: [1] 3.2% | [2] 6.8% | [3] -6.9% | [4] -18.1% | [5] 1.7% | [6] -0.75%

Clc1ccc2sc(-c3ccccc3)nc2c1
inactive: [1] -22.8% | [2] -18.4% | [3] -4.45% | [4] -23.1% | [5] 7.45% | [6] -3.6%

N#Cc1nc(Nc2cccc3ccccc23)sc1N
inactive: [1] 8.2% | [2] 14.8% | [3] 20.9% | [4] 12.1% | [5] 15.7% | [6] 51.1%

O=C1O/C(=C2/OC(=O)c3ccccc32)c2ccccc21
inactive: [1] -8.05% | [2] -7.95% | [3] -3.75% | [4] -44% | [5] 14.5% | [6] -0.65%

O=C(O)C1CCCCN1/N=C/c1cccc([N+](=O)[O-])c1 (stereo unspecified)
inactive: [1] 36% | [2] 11.9% | [3] 22% | [4] 1.3% | [5] 26.9% | [6] 11.9%

NCC1CCCCO1 (stereo unspecified)
inactive: [1] 7% | [2] 5.1% | [3] 14.2% | [4] -4.1% | [5] -16.7% | [6] -4.65%

CCCCCCCC(=O)CC(C)C
inactive: [1] 12.1% | [2] -11.7% | [3] 0.6% | [4] -2.5% | [5] -21.4% | [6] 6.65%

COc1ccc(N=Cc2ccc(C#N)cc2)cc1
inactive: [1] 9.4% | [2] -25.2% | [3] -7.15% | [4] 7.95% | [5] -12.8% | [6] -4.9%

O=C(O)c1cc(Nc2nc(Cl)nc(Cl)n2)ccc1-c1c2ccc(=O)cc-2oc2cc(O)ccc12
inactive: [1] 37.2% | [2] 21.3% | [3] 22.7% | [4] 10% | [5] -1.15% | [6] 49.5%

[CH3][Sn]([CH3])([N](c1ccccn1)c1ccccn1)[N](c1ccccn1)c1ccccn1
inactive: [1] -8.85% | [2] 2.7% | [3] 17% | [4] -17.3% | [5] -1.65% | [6] -21.4%

CCOc1ccc(C(=O)OC(C)C)cc1
inactive: [1] 26.5% | [2] 4.15% | [3] 1.9% | [4] 2.7% | [5] -2.45% | [6] 6.15%

OCC(O)C(O)C(O)[C@H](O)c1nc2ccccc2[nH]1 (stereo partly specified)
inactive: [1] -15.7% | [2] -1.7% | [3] 0.15% | [4] -19.6% | [5] 27.4% | [6] 14.8%

CCCCOCCOC(=O)c1ccccc1C(=O)OCCOCCCC
inactive: [1] -5.75% | [2] -42.4% | [3] -49.4% | [4] -49% | [5] -23.1% | [6] -25%

O=P(O)(O)OC1C(OP(=O)(O)O)C(OP(=O)(O)O)C(OP(=O)(O)O)C(OP(=O)(O)O)C1OP(=O)(O)O.[Cu+2] (stereo unspecified)
inactive: [1] -18.1% | [2] -18.8% | [3] -14.7% | [4] -10.9% | [5] -9% | [6] -19.4%

COc1ccc(/C=N/Nc2nc3ccccc3c(=O)n2-c2ccccc2)cc1
inactive: [1] -56.3% | [2] -17.8% | [3] -38.6% | [4] -29.2% | [5] -11% | [6] -42%

CC1(C)CC2(CC3(C1)SCCS3)SCCS2
inactive: [1] -11.2% | [2] -5.25% | [3] -8.8% | [4] 5.45% | [5] -5.8% | [6] 1.35%

CCNC1=CC(=O)c2ncccc2C1=O
inactive: [1] 47.9% | [2] 15.7% | [3] 27.7% | [4] -8.25% | [5] 39.2% | [6] 28.4%

O=C1CN(c2ccccc2)CC(=O)N2Cc3ccccc3CN12
inactive: [1] -4.05% | [2] 1.2% | [3] 9.8% | [4] 17.1% | [5] 16.7% | [6] 14.7%

Cc1ccc(OC(=O)c2cc([N+](=O)[O-])cc([N+](=O)[O-])c2)cc1
inactive: [1] 4.4% | [2] -0.5% | [3] 13.3% | [4] -12.8% | [5] 2% | [6] -0.7%

CCOC(=N)CC(=O)Nc1ccccc1
inactive: [1] 4.45% | [2] 1.1% | [3] 1.65% | [4] -1.6% | [5] 3.6% | [6] 2.35%

O=C(c1ccc(F)cc1)c1cccc(C(=O)c2ccc(F)cc2)n1
inactive: [1] -16.8% | [2] -24% | [3] -29.9% | [4] 8.15% | [5] -3.4% | [6] -36.1%

CC1=CC=CC(C)(C)C(=O)C1=O
inactive: [1] -31.4% | [2] -13.2% | [3] -12.8% | [4] -18.9% | [5] -21.5% | [6] -15.4%

Cc1cc2nc(C(C)(C)O)[nH]c2cc1C
inactive: [1] 0.2% | [2] -4.8% | [3] 2.8% | [4] 8.2% | [5] 1.6% | [6] 13.2%

CCCOC(=O)C(O)c1ccc(C)cc1 (stereo unspecified)
inactive: [1] -1.5% | [2] -11.8% | [3] 12.9% | [4] -3.75% | [5] 5.7% | [6] -14.7%

C/C(=N\Nc1ccccc1)c1sc(-c2nc(C)c(/C(C)=N/Nc3ccccc3)s2)nc1C
inactive: [1] 24.3% | [2] -3.2% | [3] 14.3% | [4] -29% | [5] 17.6% | [6] 25.2%

N#CNS(=O)(=O)c1ccccc1
inactive: [1] 8.3% | [2] -5.6% | [3] 22.6% | [4] 14% | [5] 12.2% | [6] 17.6%

C[N+](C)(C)CCc1ccccc1
inactive: [1] 1.9% | [2] -3.15% | [3] -0.85% | [4] -26.4% | [5] -12.9% | [6] 16.1%

COc1cc(NCCCCCNC(C)C)c2ncccc2c1
inactive: [1] 48.9% | [2] 20.2% | [3] 35.3% | [4] 27.9% | [5] 35.6% | [6] 54%

CC(=O)Nc1cscc1NC(C)=O
inactive: [1] -3.8% | [2] -10.7% | [3] 6.05% | [4] -0.2% | [5] 16.9% | [6] -9.5%

NNc1nc2ccccc2c(=O)n1NC(=O)C(=O)Nc1cccc(C(F)(F)F)c1
inactive: [1] -0.35% | [2] 17.6% | [3] -3.9% | [4] -38.6% | [5] -6.15% | [6] 31.4%

CCOC(=O)CCC(NC(=O)c1ccc(Nc2nc3ccccc3nc2-c2cccs2)cc1)C(=O)OCC (stereo unspecified)
inactive: [1] 7.1% | [2] 4.3% | [3] 20.1% | [4] 14.8% | [5] 9.2% | [6] -34.7%

CCOC(=O)C1OC1(C)c1ccc(Cl)cc1 (stereo unspecified)
inactive: [1] 6.1% | [2] 3.8% | [3] -0.7% | [4] 5.25% | [5] -5.8% | [6] 0.6%

O=C1CCC(=O)N1CC1CC2CCC1C2 (stereo unspecified)
inactive: [1] 40% | [2] 4.15% | [3] 22.2% | [4] 23.8% | [5] 4.4% | [6] 36%

CSC1=Nc2ccccc2N=C(c2ccccc2)C1
inactive: [1] 41.9% | [2] -10.8% | [3] 52% | [4] 9.05% | [5] 44.8% | [6] 23.3%

CCOc1ccccc1NCN1C(=O)c2ccccc2C1=O
inactive: [1] -38.9% | [2] -35.1% | [3] -12.2% | [4] -8.65% | [5] -18.3% | [6] -20.1%

O=C(Nc1ccc(Cl)cc1)OCc1ccco1
inactive: [1] 2.2% | [2] 24.1% | [3] 24.4% | [4] -12.4% | [5] 17.8% | [6] 16.8%

CN(C)c1ccc(/C=C(\C#N)c2cccc(Br)c2)cc1
inactive: [1] -2.45% | [2] -7.3% | [3] 3.1% | [4] -11.3% | [5] 12.1% | [6] -0.05%
